Source: PubChem (National Center for Advancing Translational Sciences (NCATS))
HT1080 IDH1KD tx – HT-1080 IDH1 knockdown cell toxicity (counter line). Potency, µM (titrated, usually from 46.1 µM), for the others: at the top dose activity, negative = toxicity, usual class: cytotoxic. 2% of 360,000 active. AID 686971. HT-1080 IDH1 knockdown viability, ATP luminescence, 48 h;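 note: potency is the fitted concentration of half-maximal effect; 0% = DMSO wells and -100% = cell-free medium wells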
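Assay cells: HT-1080 with IDH1 knockdown, 750 per well, RPMI/5% FBS. Exposure: 48 h at 37 °C following 2 h pre-incubation. Read: CellTiter-Glo luminescence; fitted concentration-response, curve class assigned.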
HT1080-NT tox – kills 2HG-producing HT-1080-NT fibrosarcoma cells; HT-1080-NT fibrosarcoma viability, CellTiter-Glo ATP luminescence, 48 h; Potency, µM (top dose mostly 46.1 µM), for inactives: at the top dose activity, negative = less viability, actives largely listed as cytotoxic; 1.6% of 360,000 active; AID 686970;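 note: NT is the 2HG producing partner of a matched IDH1 knockdown line; potency is the fitted concentration of half-maximal effect; 0% = DMSO-treated cells and -100% = media-only wells without cells; nearly all actives have a fitted effect of over 55% in size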
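A 48-hour cytotoxicity screen used HT-1080-NT cells plated 2 hours before compound delivery. ATP-based CellTiter-Glo luminescence measured viability, normalized to DMSO and no-cell controls.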
IL-1B inflam inh – inhibitors of inflammasome signaling (IL-1 beta secretion). THP-1 LPS/ATP IL-1B secretion, AlphaLISA, 16 h; hits give low values. activity change, % at 57.5 µM. 4.7% of 360,000 active. AID 743279; in the data active = activity change below about -50%; inconclusive = mostly about -30% to -49%
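Secreted IL-1B measured by AlphaLISA bead assay after 16 h compound exposure of THP-1 cells; compounds (final up to 57.5 uM) added 1 h before LPS (250 ng/mL) and ATP (1.25 mM) stimulation; lower signal means less secretion.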
DT40 TDP1 no CPT – qHTS for Inhibitors of human tyrosyl-DNA phosphodiesterase 1 (TDP1): qHTS in cells in absence of CPT. Potency, µM (titrated, usually from 46.2 µM), for inactives: at the highest dose activity change, negative = growth inhibition, usual class: inhibitors. DT40 Tdp1-/- hTDP1 cells, no CPT, ATP luminescence, 48 h. 15% of 420,000 active; note: potency is the fitted concentration of half-maximal effect; nearly all actives have a fitted effect of over 55% in size
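Chicken DT40 Tdp1-/- cells stably complemented with human TDP1 were seeded at 400 cells/well with DMSO in place of 20 nM camptothecin. After compound pinning, cells grew at least 48 hr at 37 °C; viability read by CellTiter-Glo luminescence.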
TDP1 cell CPT – DT40-hTDP1 cell growth loss with CPT; chicken DT40 Tdp1-/-;hTDP1 cells + 20 nM CPT, ATP luminescence, 48 h; Potency, µM (top dose mostly 46.2 µM), without a hit: at the top dose activity change, negative = growth inhibition, usual class: inhibitors; 12% of 420,000 active; AID 686979; note: potency is the fitted concentration of half-maximal effect; nearly all actives have a fitted effect of over 55% in size
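Chicken DT40 Tdp1-/- cells stably complemented with human TDP1 were seeded at 400 cells/well in medium containing 20 nM camptothecin, exposed to pin-transferred compounds, and grown at 37 °C for at least 48 hr. Viability was read as ATP luminescence.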
The depositor's hits bear a star; ? = inconclusive; / = no result given; [ ] = dose if it differs, or a comment. Hits are enriched below; roughly 19% of the tested compounds scored in any of these assays. Unless noted, calls come from the whole dose curve; as a rule, active = well fitted curve in the direction sought with a large enough effect; inconclusive = small, poorly fitted or top-dose-only effect, or another doubt; inactive = no such curve, though single readings can be large; an effect the other way counts as inactive or inconclusive. Unless noted, % is set by controls: 0 for no effect and ±100 for the full control effect.

SMILES	HT1080 IDH1KD tx	HT1080-NT tox	IL-1B inflam inh	DT40 TDP1 no CPT	TDP1 cell CPT
O=C(NCCc1ccccc1)c1nn(-c2ccccc2Cl)nc1CO	/	/	/	13µM*	12µM*
COC(=O)CNC(c1ccccc1)c1cc(Br)ccc1NS(=O)(=O)c1ccccc1 (stereo unspecified)	18%	13%	11	-5%	21%
CN(C)CC(C)(O)c1ccc2c(c1)CN(C(=O)c1ccc(-n3cccn3)cc1)CCO2 (stereo unspecified)	/	/	/	0%	5%[9.04 µM]
COc1ccc(-c2cc(NCc3ccc(C)cc3)n3cnnc3n2)cc1	/	/	/	13µM*	15µM*
Cc1ccccc1-c1nc(CS(=O)(=O)CC(=O)N(C)C2CCCCC2)c(C)o1	-13%	-6%	-9	?	?
COc1cccc(CCNC(=O)c2c(O)nc3cc(C)ccn3c2=O)c1	/	/	/	14%	4%
COc1ccc(C(=O)N2CCNC(=O)C2)cc1S(=O)(=O)Nc1ccc(Br)cc1	-5%	0%	1	-5%	-10%
CCCN(CCC)c1nc(N(CCC)CCC)[nH]c(=O)n1	3%	?	13	18µM*	23µM*
CCN1CCN(C(C(=O)NC2CCCCC2)c2ccnc3ccccc23)CC1 (stereo unspecified)	4%	26%	28	1%	-5%
O=C(C[C@@H]1CC[C@H](NC(=O)c2ccc3c(c2)OCO3)[C@@H](CO)O1)NCc1ccc(F)cc1	9%	2%	-12	12µM*	?
Cc1ccc(C(=O)N2C(=O)c3cccc(N)c3C2=O)o1	10%	25%	8	-3%	1%
CC(C)(C)n1nnnc1C(c1ccc(C#N)cc1)N1CCCC2(CCCCC2)C1 (stereo unspecified)	2%	8%	?	23µM*	21µM*
NC(=O)c1ccccc1N/C=C/C(=O)c1ccc(F)cc1	-24%	-28%	-6	15µM*	?
CN1CCc2c(sc3nc(SCC(N)=O)n(-c4ccccc4)c(=O)c23)C1	-2%	2%	-14	-21%	3%
Cc1cc(Cl)n2nc(C)c(-c3ccc(Cl)cc3)c2n1	18µM*	?	-99*	?	?
Cc1ccc2[nH]c3c(N4CCc5ccccc5C4)ncnc3c2c1	-8%	21µM*	-83*	3.7µM*	2.9µM*
COc1ccccc1NC(CC(=O)c1ccccc1)C(=O)OCC(=O)c1ccc(F)cc1 (stereo unspecified)	-2%	1%	0	?	?
COc1ccc(Nc2ncnc3onc(C)c23)c(OC)c1	/	/	/	-9%	3%
COc1cc(C(C(=O)NC(C)(C)C)N(Cc2ccccc2)C(=O)c2cnccn2)cc(OC)c1OC (stereo unspecified)	4%	5%	0	-5%	0%
COc1ccc(C(NC(=O)c2cccnc2)c2cc(Cl)c3cccnc3c2O)cc1OC (stereo unspecified)	12µM*	21µM*	94	18µM*	18µM*
COC(=O)C1=C(C)NC(C)=C([N+](=O)[O-])[C@H]1c1ccccc1C(F)(F)F	/	/	/	11µM*	?
Cc1ccccc1Cn1c(-c2cncs2)nc2ccccc21	-22%	-20%	-52*	?	?
Cc1ccc(C(=O)n2c(-c3ccccc3)cnc2SCC(=O)Nc2ccc(C)cc2C)cc1	0%	-10%	-29	26µM*	?
COC(=O)CC1C(C)(C)C(OC(C)=O)C2[C@H](OC(C)=O)[C@]34O[C@]2(O)[C@]1(C)C3CC[C@]1(C)C4=CC(=O)OC1c1ccoc1 (stereo partly specified)	/	/	/	16µM*	?
Cc1cc(C(O)c2ncc(-c3cccc4ccccc34)[nH]2)ccc1F (stereo unspecified)	-14%	?	-14	?	?
SMILES	HT1080 IDH1KD tx	HT1080-NT tox	IL-1B inflam inh	DT40 TDP1 no CPT	TDP1 cell CPT
CC1=NN(C(=O)CSCc2ccccc2)C(O)(c2ccccc2)C1 (stereo unspecified)	-2%	15%	9	-1%	-25%
Cc1ccc(CSc2nnc(-c3ccco3)n2N)cc1	-7%	-3%	-3	-6%	4%
COc1ccc(S(=O)(=O)N2CCCCC2)cc1NC(=O)CSc1ncccn1	-7%	3%	12	-22%	-1%
CC1CCCCC1NC(=O)c1cc(S(=O)(=O)N2CCOCC2)ccc1Cl (stereo unspecified)	1%	-9%	30	?	-16%
O=C(Nc1ccc(Cl)c(S(=O)(=O)Nc2ccccc2Cl)c1)c1cccs1	?	?	-93*	?	-13%
COc1ccc(N(CC(=O)Nc2ccccc2F)S(=O)(=O)c2ccc(C)c([N+](=O)[O-])c2)cc1	-10%	-15%	-9	23µM*	?
Cc1nnc(SCC(=O)Nc2nccs2)n(N)c1=O	17%	4%	4	-4%	-23%
COc1ccc(Cn2c(C(=O)O)c(CNCCc3cc(OC)ccc3OC)c3ccc(C)cc32)cc1	/	/	/	16µM*	?
CCOC(=O)c1ccc(Nc2nn3c(=O)c4ccccc4nc3s2)cc1	/	/	/	-5%	-5%
CCCCNc1c(-c2ccc(OC)c(SC3CCCCC3)c2)nc2cc(C)ccn12	?	18µM*	-86*	15µM*	21µM*
COc1cc(-c2cc(N)n(S(=O)(=O)c3ccc(F)cc3)n2)cc(OC)c1OC	-20%	-26%	0	18µM*	16µM*
Cc1ccc(OCC(=O)NCCNC(=O)c2ccncc2)cc1C	-3%	12%	17	-2%	2%
O=C(Cc1ccc(S(=O)(=O)N2CCCCC2)cc1)NCc1ccc(Cl)cc1	-8%	-2%[9.24 µM]	0	-24%	29µM*
COc1ccc(S(=O)(=O)Nc2cccc3c2O[C@H](CN(C)S(=O)(=O)c2ccc(Cl)cc2)[C@H](C)CN([C@H](C)CO)C3=O)cc1	-9%	-8%	-18	18µM*	?
CCN(CC(=O)Nc1ccc2c(c1)OCCO2)C(=O)C(C)Oc1ccc(Cl)cc1 (stereo unspecified)	3%	-9%	-15	-23%	-17%
COc1ccccc1N1CCN(S(=O)(=O)c2ccc(F)c(C(=O)Nc3ccc(C)c(F)c3)c2)CC1	/	/	/	?	16µM*
Cc1ccc(OCCN2C(=O)C(=O)c3cccc(C)c32)cc1	11%	-1%	2	2.9µM*	2.3µM*
NC(=O)N/N=C/c1c(O)ccc2oc3c(c12)CCCC3	-8%	-18%	-98*	?	?
CCCn1cc(S(=O)(=O)c2ccc(CC)cc2)c(=O)c2cc(F)c(N(CC)CC)cc21	/	/	/	9.2µM*	8.2µM*
